In PubChem BioAssay AID686978 (National Center for Advancing Translational Sciences (NCATS), 2013):
Out of some 420,000 compounds screened, about 64,000 (15%) were called active. Not shown: some 27% with an inconclusive outcome. Calls follow the shape of the dose curve; as a rule, active = well fitted inhibition curve with a large enough effect; inconclusive = small, poorly fitted or top-dose-only effect; inactive = flat fitted curve, though single readings scatter. These entries were drawn from the full list. A call without a number means that no potency is given here. Peptide text beside a SMILES is read from it.

Experiment: qHTS for Inhibitors of human tyrosyl-DNA phosphodiesterase 1 (TDP1): qHTS in cells in absence of CPT; also: nearly all actives have a fitted effect of over 55% in size
Settings: DT40 Tdp1-/- hTDP1 cells, no CPT, ATP luminescence, 48 h; activity change, negative = growth inhibition: at 46.2 µM (top of the series)
Procedure, shortened: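 Seeded 400 DT40-hTDP1 cells/well (vehicle DMSO, no 20 nM CPT); pinned compounds; ≥48 hr at 37 °C; CellTiter-Glo luminescence as viability measure.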
Potency is read from the fitted curve at half-maximal effect.

Row | Structure (SMILES) | Potency
1 | COC(=O)CNc1nc(Cl)nc(N2CCC(C)CC2)n1 | inactive
2 | CCC(=O)c1ccc(OCC(O)CN2CC(C)OC(C)C2)cc1 (stereo unspecified) | inactive
3 | COc1ccc(OC)c(CNC(=O)CCc2nc(-c3cccs3)no2)c1 | inactive
4 | CCOC(=O)CCCCCC(=O)Nc1ccc2c(c1)CC(=O)N([C@@H](C)CO)C[C@H](C)[C@@H](CN(C)Cc1ccccc1)O2 | inactive
5 | C#CCOCCOCCOCCNc1nc(N2CCN(C(=O)[C@H](Cc3ccc(O)cc3)n3cc(C(N)CC(C)C)nn3)CC2)nc(N2CCN(C(=O)[C@H](CCC(=O)O)n3cc(C(N)[C@H](C)CC)nn3)CC2)n1 (stereo partly specified) | inactive
6 | COc1ccc(C2=NS(=O)(=O)N(C)C(C(=O)NC(C)c3ccccc3)=C2)cc1 (stereo unspecified) | inactive
7 | CC[C@@]1(C(=O)OC)N[C@H](CN(C)C(C)=O)[C@@H]2C(=O)N(C)C(=O)[C@@H]21 | inactive
8 | COc1cc(NS(=O)(=O)c2ccc3c(c2)OCC(C(=O)N2CCCC2)O3)cc(OC)c1 (stereo unspecified) | 20.6 µM (active)
9 | COc1ccc(OC)c(/C(C)=N\NC(=O)c2cc3cc(Cl)ccc3n2C)c1 | 4.61 µM (active)
10 | COc1ccc(S(=O)(=O)N2CCN(C(=O)c3cccs3)CC2)cc1OC | inactive
11 | CC(=O)Nc1ccc(S(=O)(=O)N(C)c2ccc(OCC(=O)OCC(=O)N3CCCCC3)cc2)cc1 | inactive
12 | C#CCOCCOCCOCCNc1nc(N2CCN(C(=O)[C@H](CCCN=C(N)N)n3cc(C(N)[C@@H](C)CC)nn3)CC2)nc(N2CCN(C(=O)[C@H](CO)n3cc([C@@H](N)C(C)C)nn3)CC2)n1 (stereo partly specified) | inactive
13 | COc1ccccc1/C=C1\SC(=O)N(CCC(=O)N(C)C2CCS(=O)(=O)C2)C1=O (stereo unspecified) | inactive
14 | CNC[C@H]1OCc2cnnn2CCCC(=O)N([C@H](C)CO)C[C@@H]1C | inactive
15 | C/C(=N\NC(=O)c1ccc(CSc2nc(C)cc(C)n2)cc1)C1CCCCC1 | inactive
16 | Cc1nc2ccc(NC(=O)c3cccc(S(=O)(=O)N4CCOCC4)c3)cc2s1 | 20.6 µM (active)
17 | CCn1c(/C=N/NC(=O)c2ccc(OC)cc2)nc2ccccc21 | 16.4 µM (active)
18 | Cc1ccccc1C(=O)N1CCC(C(=O)Oc2ccc(C#N)cc2)CC1 | inactive
19 | Nc1c(-c2ccc(F)cc2)cnc2ncnn12 | inactive
20 | CONC(=O)c1cc(OCC(F)(F)F)ccc1OCC(F)(F)F | inactive
21 | O=C(OC12CC3CC(CC(C3)C1)C2)c1ccc(NCc2cc(O)ccc2O)cc1 | 1.64 µM (active)

Row | Structure (SMILES) | Potency
22 | CN(c1ccccc1)S(=O)(=O)c1ccc(Cl)c(C(=O)OCC(N)=O)c1 | inactive
23 | Cc1ccccc1CN1CCNC(=O)C1CC(=O)NCCC1=CCCCC1 (stereo unspecified) | inactive
24 | CCOc1ncccc1C(=O)NCCc1ccc(OC)cc1 | 20.6 µM (active)
25 | O=C(Cn1c(=O)nc(-c2ccccc2)c2cc(Cl)ccc21)NCc1ccc(Cl)cc1 | 23.1 µM (active)
26 | CN(C)CCNC(=O)c1[nH]nc2c1CCc1ccccc1-2 | inactive
27 | Cc1ccc(Cl)cc1NC(=O)CCC(=O)N1CC(C)Sc2ccccc21 (stereo unspecified) | 18.4 µM (active)
28 | O=C(O)C1=CCCN(CCON=C(c2ccccc2)c2ccccc2)C1 | inactive
29 | O=C(CC1C(=O)NCCN1CC(c1ccccc1)c1ccccc1)NCC1CCOCC1 (stereo unspecified) | inactive
30 | CCc1ccccc1N1CC(c2nc3ccccc3n2CCCCOc2ccccc2)CC1=O (stereo unspecified) | inactive
31 | O=C(c1ccc2c(c1)OCO2)N1CCN(C(=O)c2ccco2)CC1 | inactive
32 | Cc1cccc(OCCC(=O)OCc2csc(CC(=O)Nc3ccccc3C)n2)c1 | inactive
33 | CC(C)CC1(C)NC(=O)N(CC(=O)Nc2ccc3c(c2)OCCO3)C1=O (stereo unspecified) | inactive
34 | COc1ccc(OC)c(C(=O)c2ccc(C(=O)O)cc2)c1 | inactive
35 | COC(=O)C1C(=O)CC(C)(O)C(C(=O)OC)C1c1ccc2c(c1)OCO2 (stereo unspecified) | inactive
36 | CCc1nnc(NC(=O)CSc2nnnn2-c2cccc(C(C)=O)c2)s1 | inactive
37 | COc1ccc(S(=O)(=O)N(C)CC(=O)N2CCCC2)cc1Cl | inactive
38 | CC(C)CC[n+]1ccn(C2=C([O-])c3ccccc3C(=O)/C2=N\S(=O)(=O)c2ccccc2)c1 | 10.3 µM (active)
39 | Cc1ccccc1N1CC(C(=O)Nc2nnc(SCCC3OCCO3)s2)CC1=O (stereo unspecified) | inactive
40 | CSCCNC(=O)c1ccc2nc(Cc3ccccc3F)oc2c1 | inactive
41 | COc1ccc(/C=N/N=C2/C(=O)Nc3ccccc32)cc1O | inactive
42 | CCC(=O)c1cc2c(cc1NC(=O)c1cccs1)OCCO2 | inactive

Row | Structure (SMILES) | Potency
43 | Cc1nc2ccccc2c(=O)n1Cc1ccc([N+](=O)[O-])cc1 | inactive
44 | CCc1cc(C(=O)Nc2nnc(C3CC3)s2)sc1C | inactive
45 | COc1cc(NC(=O)N2CCOCC2)cc(OC)c1 | inactive
46 | CCOC(=O)/C=C/C(=O)OCC(=O)NC(c1ccccc1)c1ccccc1 | 8.2 µM (active)
47 | c1cncc(-c2nnc3n2C2(CCCCC2)Cc2ccccc2-3)c1 | inactive
48 | O=C(O)c1ccc(S(=O)(=O)c2ccccc2)s1 | inactive
49 | CC1=C(C(=O)N2CCOCC2)CC(CC(=O)NCc2cccc3ccccc23)C(=O)N1CCC1=CCCCC1 (stereo unspecified) | inactive
50 | COc1cc(NS(=O)(=O)c2cccs2)cc(OC)c1 | inactive
51 | O=C(/C(=N\O)n1cncn1)c1ccc(Br)cc1Br | inactive
52 | COc1ccccc1CNC(=O)C1CCN(C(=O)[C@@H]2Cc3ccccc3CN2)CC1 | inactive
53 | CCOc1ccc(NC(=O)c2cccc3c2C(=O)N(CC2CCCO2)C3)cc1 (stereo unspecified) | inactive
54 | CC[C@H](C)CCCCC(=O)N[C@@H](CCN)C(=O)N[C@H](C(=O)N[C@@H](CCN)C(=O)N[C@H]1CCNC(=O)[C@@H]([C@H](C)O)NC(=O)[C@H](CCN)NC(=O)[C@H](CCN)NC(=O)[C@H](CC(C)C)NC(=O)[C@@H](CC(C)C)NC(=O)[C@H](CCN)NC1=O)[C@@H](C)O (HELM PEPTIDE1{[CC[C@H](C)CCCCC(=O)[*:2]].[Dab].T.[Dab].[Dab].[Dab].[dL].L.[Dab].[Dab].[dT]}$PEPTIDE1,PEPTIDE1,5:R3-11:R2$$$V2.0) | inactive
55 | Cc1c(C(=O)Nc2cccc(Cl)c2)cn2c(nc3ccccc32)c1C#N | 11.6 µM (active)
56 | COc1ccc(CC(=O)NC2CCSc3ccccc32)cc1OC (stereo unspecified) | inactive
57 | CCOc1ccc(C2C(C(=O)NC)=C(C)Nc3nc4ccccc4n32)cc1OC (stereo unspecified) | inactive
58 | CCC(C)N(C)C1CCN(C(=S)Nc2ccc(OC)cc2)CC1 (stereo unspecified) | inactive
59 | CC(=O)N=c1ncn(CC(COC(C)=O)OC(C)=O)c2nc[nH]c12 (stereo unspecified) | inactive
60 | O=C(Nc1cccc(NC(=O)c2ccco2)c1)c1cnccn1 | inactive
61 | CCOCCCNC(=O)c1c[nH]c2cc(C)ccc2c1=O | inactive
